The source made the active and inactive calls. How the source made its calls: active means hit-call score of the fitted dose curve at least 0.9, where 1 is the maximum; inactive means score below 0.9.

From PubChem BioAssay (EPA / NIEHS) come the findings set out here.

Aryl hydrocarbon receptor (Homo sapiens), sequence (P35869 whole entry, looked up): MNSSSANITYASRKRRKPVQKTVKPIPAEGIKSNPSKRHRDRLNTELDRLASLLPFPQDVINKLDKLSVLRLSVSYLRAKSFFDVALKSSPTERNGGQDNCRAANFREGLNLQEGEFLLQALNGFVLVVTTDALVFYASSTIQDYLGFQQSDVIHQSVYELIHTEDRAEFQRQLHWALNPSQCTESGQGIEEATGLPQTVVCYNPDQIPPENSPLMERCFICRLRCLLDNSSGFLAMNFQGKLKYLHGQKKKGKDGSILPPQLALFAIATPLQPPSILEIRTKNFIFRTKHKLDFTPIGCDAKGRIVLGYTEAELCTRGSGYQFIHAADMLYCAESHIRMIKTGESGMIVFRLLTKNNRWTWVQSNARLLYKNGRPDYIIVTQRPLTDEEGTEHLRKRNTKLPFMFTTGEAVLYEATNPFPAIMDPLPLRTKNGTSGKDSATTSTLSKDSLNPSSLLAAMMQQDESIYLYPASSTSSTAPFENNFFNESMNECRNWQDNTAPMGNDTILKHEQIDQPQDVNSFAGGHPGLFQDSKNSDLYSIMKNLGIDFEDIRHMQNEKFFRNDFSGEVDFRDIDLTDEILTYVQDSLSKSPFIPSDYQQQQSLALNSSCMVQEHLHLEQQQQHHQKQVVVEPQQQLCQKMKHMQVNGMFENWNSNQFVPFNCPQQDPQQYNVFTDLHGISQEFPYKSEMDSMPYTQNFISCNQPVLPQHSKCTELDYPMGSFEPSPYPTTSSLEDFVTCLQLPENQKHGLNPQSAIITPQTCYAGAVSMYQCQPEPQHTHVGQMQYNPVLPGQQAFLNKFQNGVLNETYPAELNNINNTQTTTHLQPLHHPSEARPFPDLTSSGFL

This assay addresses Aryl hydrocarbon receptor (Homo sapiens) (UniProt P35869). As to the kind of experiment: ATG_Ahr_CIS: Attagene CIS-FACTORIAL HepG2 Assay for human Aryl Hydrocarbon Receptor (Ahr) (AID 2282930). The note with it: HepG2 AhR cis-factorial reporter transcription; actives raise or lower the signal. As to the method:
ATG_CIS is a cell-based, multiplexed-readout assay that uses HepG2, a human liver cell line, with measurements taken at 24 hours after chemical dosing in a 24-well plate.ATG_Ahr_CIS is one of 52 assay component(s) measured or calculated from the ATG_CIS assay. It is designed to make measurements of mRNA induction, a form of inducible reporter, as detected with fluorescence intensity signals by Reverse transcription polymerase chain reaction (RT-PCR) and Capillary electrophoresis technology.Data from the assay component ATG_Ahr_CIS was analyzed into 1 assay endpoint. This assay endpoint, ATG_Ahr_CIS, was analyzed with bidirectional fitting relative to DMSO as the negative control and baseline of activity. Using a type of inducible reporter, measures of mRNA for gain or loss-of-signal activity can be used to understand the reporter gene at the transcription factor-level as they relate to the gene AHR. Furthermore, this assay endpoint can be referred to as a primary readout, because this assay has produced multiple assay endpoints where this one serves a reporter gene function. To generalize the intended target to other relatable targets, this assay endpoint is annotated to the dna binding intended target family, where the subfamily is basic helix-loop-helix protein.
Human liver HepG2 cells are transiently transfected with multiple reporter transcription units (MRTUs) in 6-well plates using FuGene 6 reagent (Roche; 3 ml FuGene/1 mg DNA). The MRTU constructs are regulated by a cis-regulating element (promoter). […] A major difference between the CIS and TRANS system is that in CIS activities of endogenous TFs are measured, whereas the TRANS assay evaluates changes in activities of exogenous, chimeric NR-Gal4 proteins. […] At the end of 24 hour incubation, total RNA was isolated using TriZol reagent (Invitrogen). The isolated RNA is then reverse-transcribed using oligo(dT) primer and Mo-MLV reverse transcriptase (Invitrogen) with DNAse I (Ambion) treatment for 30 min. The one-tenth of the produced cDNA was amplified by PCR using Taq DNA polymerase (Invitrogen) and two reporter sequence-specific primers. The PCR products were fluorescently labeled by primer extension with 6-arboxyfluorescein (6-FAM) 5'-labeled reporter sequence-specific primer (2 min at 95 C, 20 s at 68 C and 10 min at 72 C) and these products were digested with 5U of HpaI (New England Biolabs) for 2h at 37 C. […] The raw capillary electrophoresis data was processed using Attagraph software (Attagene).
Regarding `C=CCOC(=O)CCC1CCCCC1`, the result was inactive. Same read-out and setting: the entry for `CCCCOCCOCCSC#N` is “inactive”. What is called AC50 is the concentration at which the activity in the assay is half-maximal. Consider `O=C=NC1CCC(CC2CCC(N=C=O)CC2)CC1` (stereo not given), for which the AC50 was 83.7 µM (active). Consider `O=C1C(c2[nH]c3ccc(S(=O)(=O)O)cc3c2O)=Nc2ccc(S(=O)(=O)O)cc21`, for which the AC50 is 27.6 µM (active).

Turning to `Cc1cccc(Nc2ccccc2C(=O)O)c1C`, the call was inactive. Take `CCCCC[Si](OCC)(OCC)OCC`: the compound was called inactive. On to `O=C1CCCCCCCCCCOCCCCO1`, for which the outcome was inactive. Take `CC(C)=CCC/C(C)=C/COC=O`: the compound was classed as inactive. As for `COc1cc(C(C)(C)C)c(O)c(C(C)(C)C)c1`, the outcome was inactive.

As for `CC1=CCC2C(C1)C2(C)C` (stereo not given), the result was inactive. As for `COc1cc2ncnc(Nc3cccc(Cl)c3)c2cc1OC`, the call was inactive. For `c1ccc2[nH]ccc2c1`, the half-maximal activity concentration (AC50) was 14.6 µM (active). For `Sc1nc(S)nc(S)n1`, the outcome was inactive.

As to `C=CC(=O)NCOCC(C)C`, the result was inactive.

Take `CCC(=O)/C=C/C1C(C)=CCCC1(C)C` (stereo not given): the compound was called inactive. Regarding `CCCCCCCCCCC(CO)CCCCCCCC` (stereo not given), the compound was classed as inactive. For the compound `CC1CC(OC(=O)c2ccccc2O)CC(C)(C)C1` (stereo not given), the compound was classed as inactive.

As for `CCCc1c(OCCCOc2ccc(OCC(=O)O)cc2)ccc(C(C)=O)c1O`, the call was inactive.

Turning to `CCCC/C=C\CCCCCCCCCC=O`, the compound was called inactive. Consider `CC(CN1c2ccccc2Sc2ccccc21)N(C)C` (stereo not given), for which the outcome was inactive. For the compound `O=C(O)Cc1cccc2ccccc12`, the call was inactive. On to `CCCCC(CC)COCCC#N` (stereo not given), for which the outcome was inactive. With `NC(=O)NC1NC(=O)NC1=O` (stereo not given), the compound was classed as inactive. For the compound `O=C[C@@H](O)[C@H](O)[C@H](O)CO`, the call was inactive. As for `Cc1cccc(C)c1[N+](=O)[O-]`, the outcome was inactive.

For `O=c1cc(-c2ccccc2)oc2cc(O)cc(O)c12`, the concentration at half-maximal activity (AC50) is 5.85 µM (active). The same measure, in the same setting: under `OC1C(O)C(O)C(O)C(O)C1O` (stereo not given) stands 70.3 µM (active).

In the case of `CC1(C)OC[C@@H]2O[C@@]3(C(=O)O)OC(C)(C)O[C@H]3[C@@H]2O1`, the compound was classed as inactive.

With `CCCCNC(=O)NS(=O)(=O)c1ccc(N)cc1`, the outcome was inactive. Regarding `COc1ccc(NC(=O)CC(C)=O)cc1`, the outcome was inactive. On to `CC(C)=CCCC(C)=CCCC(C)=CCO`, for which the result was inactive. `O=C(COc1ccc(Cl)cc1)N1CCN(Cc2ccc3c(c2)OCO3)CC1`: the call was inactive. As for `CC(=O)/C=C/C1=C(C)CCCC1(C)C`, the outcome was inactive. As for `C=C(C)C(=O)OCCOC(=O)CC(C)=O`, the call was inactive. With `COC(=O)C1=C(C)NC(C)=C(C(=O)OCCN(C)Cc2ccccc2)C1c1cccc([N+](=O)[O-])c1` (stereo not given), the call was inactive. Consider `O=C(O)c1ccc(C(=O)O)cc1`, for which the compound was called inactive. As for `CC(C)=CCO`, the compound was classed as inactive. Turning to `C[Si](O[Si](C)(C)C)O[Si](C)(C)C`, the concentration at half-maximal activity (AC50) was 52.8 µM (active). With `CC(C)(CO)[N+](=O)[O-]`, the compound was classed as inactive. On to `COc1c(Cl)c(Cl)c(Cl)c(Cl)c1Cl`, for which the call was inactive.
